39 compounds from PubChem BioAssay (NCI) can be followed below.

Structures are written as SMILES. About 83,000 compounds went through this panel and 20% of them were active in at least one assay; those are over-represented in the sample as a whole.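 96-well plates, one dose, 48 hours. Percent growth reported; active if below 10.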 Values without a mark were called inactive. Calls of active or inactive are those of the source.

For the first assay, the system named is SK-MEL-5 melanoma. Nature of the assay: NCI-60 one-dose screen, 48 h (100 = growth as untreated, 0 = no growth, -100 = all killed). Conditions: 10 µM unless noted.
For `Clc1ccc(/C=C/c2nc(Nc3ccc(Cl)cc3)c3ccccc3n2)cc1`, the growth was 96.9%.

For the compound `CCOC(=O)c1c(C)nc2c(c1N)/C(=C/c1ccc(OC)cc1)C(=O)N2Cc1ccc(F)cc1`, the growth is -87.9% (active).

On to `CCCCN1CCN(c2ccc3nc(-c4ccc5nc(-c6cc(OC)c(OC)c(OC)c6)[nH]c5c4)[nH]c3c2)CC1`, for which the growth is 44.8%.

Take `O=C1CCC(N2C(=O)c3cccc(NCCCC4CCN(CCNC(=O)c5cc6c(o5)C(=O)c5ccccc5C6=O)CC4)c3C2=O)C(=O)N1` (stereo not drawn): the growth is -99.4% (active).

Turning to `COc1ccc(-c2cncnc2N)cc1OC`, the growth is 106%.

For the compound `O=S(=O)(NCCNc1cc(-c2c(-c3cccc(O)c3)nc3sccn23)ccn1)c1ccc(Br)cc1`, the growth is 25.2%.

On to `CC(=O)c1sc(-c2ccccc2)cc1N`, for which the growth was 95.7%.

As to `Nc1c(C(=O)c2ccccc2)nnc2ncnn12`, the growth was 98.6%.

Take `CCNCCNc1cc(-c2ccc(C#N)cc2)c(C#N)c2nc3ccccc3n12`: the growth is 65.7%.

Regarding `Fc1ccc(Nc2nc(Nc3ccc(-c4nc5ccccc5[nH]4)cc3)c3cn[nH]c3n2)cc1`, the growth is 78.8%.

For `COc1c(C)cnc(CSc2nc(-c3ccc(C)cc3)cn2-c2ccc(Cl)cc2)c1C`, the growth is 105%.

Regarding `Cc1c2c(cn1Cc1ccccc1)CCc1cn[nH]c1-2`, the growth was 89%.

As to `COc1ccc(O)c(-c2cc(-c3ccccc3)c(C#N)c(=O)[nH]2)c1`, the growth is 73.7%.

For the compound `CC(=O)Nc1ccc(C(=O)/C=C/c2ccccc2)cc1`, the growth was 91.5%.

For `CCCCCCCC/C=C/CCCCCCCC1=NCC[N+]1(CCO)CCO`, the growth is 77.9%.

Take `Cc1nc(Nc2ccc(NC(=S)Nc3ccccc3)cc2)nc2nc(Nc3cccc(Cl)c3)[nH]c(=O)c12`: the growth is 102%.

Turning to `O=[N+]([O-])c1ccc(-c2cc3c(Nc4ccc(Sc5nc6ccccc6s5)c(Cl)c4)ncnc3s2)cc1`, the growth is 59.1%.

Regarding `CC(=[N-])N1CCC[C@@H](Nc2c3ccccc3nc3ccccc23)C1.[Cl][Pt].[NH-]CCC[NH-]`, the growth was -84.4% (active).

With `OC(c1cccc(OCc2ccccc2)c1)c1nnc(-c2ccccc2)o1` (stereo not drawn), the growth is 66.4%.

With `COc1ccc(-c2nnc(SCC(=O)NC3=NN=C(c4ccccc4)CS3)o2)cc1`, the growth was 107%.

Turning to `CC(=O)Nc1cccc(C2=CC(c3ccc(C)cc3)n3ncnc3N2)c1` (stereo not drawn), the growth is 91.3%.

On to `CC(C)OC(=O)NNC(=O)c1ccncc1`, for which the growth was 114%.

With `O=C(CC1Sc2ccccc2NC1=O)NNc1ccc(F)cc1` (stereo not drawn), the growth was 106%.

For `CCCCCCCSc1ccc(C(=O)O)cc1`, the growth is 108%.

On to `CC(c1ccc(-n2cccn2)cc1)c1cnc(N2CCc3ccc(C(N)=O)cc3C2)s1` (stereo not drawn), for which the growth is 18.8%.

Take `CCN(CC)CCCNC(=O)c1ccc(N)cc1`: the growth was 97.7%.

With `CSc1nc2sc3cc(Cl)ccc3n2c(=N)c1C#N`, the growth was 45.2%.

Take `CCNCCNc1cc(C2CCCC2)c(C#N)c2nc3ccccc3n12`: the growth was -56.7% (active).

Turning to `COc1cc2oc3cc(C)oc(=O)c3c2cc1OC`, the growth was 95.1%.

Consider `Cc1nc(Nc2cccc(NC(=O)Nc3ccc(Cl)cc3)c2)c2ccccc2n1`, for which the growth is 91.5%.

`CCc1c(C(=O)N[C@@H]2c3cc(Cl)ccc3CC[C@@H]2O)[nH]c(C)c1C(C)=O`: the growth is 45%.

`O=C(CC12CC3CC(CC(C3)C1)C2)NCCOCCOCCOCCNC(=O)c1cc2c(o1)C(=O)c1ccccc1C2=O`: the growth was -98.4% (active).

On to `Cc1cc2c(F)c(Oc3ncnc(Nc4ccc(N5C[C@@H](C)N[C@@H](C)C5)cc4)c3C#N)cc(F)c2[nH]1`, for which the growth was 21.7%.

For `COc1ccc(NC(=O)c2cccc(-c3cc(=O)c4c(O)c(OC)c(OC)cc4o3)c2)cc1`, the growth was 91.4%.

For `Nc1c(-c2nc3ccc(Br)cc3c(=O)[nH]2)nnn1-c1ccccc1`, the growth is 102%.

With `CCOc1cc(N)ccc1C(=O)NCCCN(CC)CC`, the growth is 100%.

Take `CCN(CC)S(=O)(=O)c1ccc(O)c(NC(=O)c2[nH]c(C)c(C(C)=O)c2CCc2ccc(Cl)cc2)c1`: the growth was -25% (active).

For the compound `C=CC(=O)Nc1cccc(C)c1Nc1cc(-c2cccnc2Cc2c(C)c(OC)cc(OC)c2C)ncn1`, the growth was 57.9%.

Turning to `CC(C)c1ccc(C(=O)OC(=O)c2ccc(C(C)C)cc2)cc1`, the growth was 116%.

In the next assay the test system is UACC-62 melanoma. The description is as above. As to conditions: 10 µM unless noted.
`Clc1ccc(/C=C/c2nc(Nc3ccc(Cl)cc3)c3ccccc3n2)cc1`: the growth is 93.2%.

As for `CCOC(=O)c1c(C)nc2c(c1N)/C(=C/c1ccc(OC)cc1)C(=O)N2Cc1ccc(F)cc1`, the growth is -78.2% (active).

For the compound `CCCCN1CCN(c2ccc3nc(-c4ccc5nc(-c6cc(OC)c(OC)c(OC)c6)[nH]c5c4)[nH]c3c2)CC1`, the growth is 39.5%.

Turning to `O=C1CCC(N2C(=O)c3cccc(NCCCC4CCN(CCNC(=O)c5cc6c(o5)C(=O)c5ccccc5C6=O)CC4)c3C2=O)C(=O)N1` (stereo not drawn), the growth was -96.2% (active).

With `COc1ccc(-c2cncnc2N)cc1OC`, the growth was 112%.

Turning to `O=S(=O)(NCCNc1cc(-c2c(-c3cccc(O)c3)nc3sccn23)ccn1)c1ccc(Br)cc1`, the growth is 56.8%.

Consider `CC(=O)c1sc(-c2ccccc2)cc1N`, for which the growth was 91%.

As for `Nc1c(C(=O)c2ccccc2)nnc2ncnn12`, the growth is 99.7%.

Turning to `CCNCCNc1cc(-c2ccc(C#N)cc2)c(C#N)c2nc3ccccc3n12`, the growth was -34.8% (active).

As for `Fc1ccc(Nc2nc(Nc3ccc(-c4nc5ccccc5[nH]4)cc3)c3cn[nH]c3n2)cc1`, the growth was 84.9%.

With `COc1c(C)cnc(CSc2nc(-c3ccc(C)cc3)cn2-c2ccc(Cl)cc2)c1C`, the growth is 81.8%.

As to `Cc1c2c(cn1Cc1ccccc1)CCc1cn[nH]c1-2`, the growth was 76.8%.

As to `COc1ccc(O)c(-c2cc(-c3ccccc3)c(C#N)c(=O)[nH]2)c1`, the growth is 86.1%.

With `CC(=O)Nc1ccc(C(=O)/C=C/c2ccccc2)cc1`, the growth was 90%.

For the compound `CCCCCCCC/C=C/CCCCCCCC1=NCC[N+]1(CCO)CCO`, the growth is 69.4%.

As for `Cc1nc(Nc2ccc(NC(=S)Nc3ccccc3)cc2)nc2nc(Nc3cccc(Cl)c3)[nH]c(=O)c12`, the growth was 102%.

For `O=[N+]([O-])c1ccc(-c2cc3c(Nc4ccc(Sc5nc6ccccc6s5)c(Cl)c4)ncnc3s2)cc1`, the growth is 54.9%.

Take `CC(=[N-])N1CCC[C@@H](Nc2c3ccccc3nc3ccccc23)C1.[Cl][Pt].[NH-]CCC[NH-]`: the growth was -63.3% (active).

As to `OC(c1cccc(OCc2ccccc2)c1)c1nnc(-c2ccccc2)o1` (stereo not drawn), the growth is 61.7%.

Take `COc1ccc(-c2nnc(SCC(=O)NC3=NN=C(c4ccccc4)CS3)o2)cc1`: the growth is 95.2%.

Regarding `CC(=O)Nc1cccc(C2=CC(c3ccc(C)cc3)n3ncnc3N2)c1` (stereo not drawn), the growth was 85.6%.

As for `CC(C)OC(=O)NNC(=O)c1ccncc1`, the growth was 94%.

For the compound `O=C(CC1Sc2ccccc2NC1=O)NNc1ccc(F)cc1` (stereo not drawn), the growth was 40%.

On to `CCCCCCCSc1ccc(C(=O)O)cc1`, for which the growth is 98.6%.

As for `CC(c1ccc(-n2cccn2)cc1)c1cnc(N2CCc3ccc(C(N)=O)cc3C2)s1` (stereo not drawn), the growth was 57.3%.

On to `CCN(CC)CCCNC(=O)c1ccc(N)cc1`, for which the growth was 105%.

In the case of `CSc1nc2sc3cc(Cl)ccc3n2c(=N)c1C#N`, the growth was 59.4%.

With `CCNCCNc1cc(C2CCCC2)c(C#N)c2nc3ccccc3n12`, the growth is -81.4% (active).

Take `COc1cc2oc3cc(C)oc(=O)c3c2cc1OC`: the growth is 90.9%.

As to `Cc1nc(Nc2cccc(NC(=O)Nc3ccc(Cl)cc3)c2)c2ccccc2n1`, the growth is 76.4%.

For the compound `CCc1c(C(=O)N[C@@H]2c3cc(Cl)ccc3CC[C@@H]2O)[nH]c(C)c1C(C)=O`, the growth is 69.7%.

Take `O=C(CC12CC3CC(CC(C3)C1)C2)NCCOCCOCCOCCNC(=O)c1cc2c(o1)C(=O)c1ccccc1C2=O`: the growth is -94.6% (active).

As for `Cc1cc2c(F)c(Oc3ncnc(Nc4ccc(N5C[C@@H](C)N[C@@H](C)C5)cc4)c3C#N)cc(F)c2[nH]1`, the growth was 85.8%.

Regarding `COc1ccc(NC(=O)c2cccc(-c3cc(=O)c4c(O)c(OC)c(OC)cc4o3)c2)cc1`, the growth is 81.1%.

With `Nc1c(-c2nc3ccc(Br)cc3c(=O)[nH]2)nnn1-c1ccccc1`, the growth is 93.9%.

As to `CCOc1cc(N)ccc1C(=O)NCCCN(CC)CC`, the growth is 95.5%.

With `CCN(CC)S(=O)(=O)c1ccc(O)c(NC(=O)c2[nH]c(C)c(C(C)=O)c2CCc2ccc(Cl)cc2)c1`, the growth was 20.2%.

With `C=CC(=O)Nc1cccc(C)c1Nc1cc(-c2cccnc2Cc2c(C)c(OC)cc(OC)c2C)ncn1`, the growth is 38%.

With `CC(C)c1ccc(C(=O)OC(=O)c2ccc(C(C)C)cc2)cc1`, the growth was 99.4%.
